Anthrax LF inh2 – blocks Bacillus anthracis lethal factor protease | P15917 | multiplex microsphere protease cleavage assay, LF | inhibition, % at 10 µM | actives 0.12% (n = 360,000) | AID 588501
Target sequence (P15917 whole entry, looked up): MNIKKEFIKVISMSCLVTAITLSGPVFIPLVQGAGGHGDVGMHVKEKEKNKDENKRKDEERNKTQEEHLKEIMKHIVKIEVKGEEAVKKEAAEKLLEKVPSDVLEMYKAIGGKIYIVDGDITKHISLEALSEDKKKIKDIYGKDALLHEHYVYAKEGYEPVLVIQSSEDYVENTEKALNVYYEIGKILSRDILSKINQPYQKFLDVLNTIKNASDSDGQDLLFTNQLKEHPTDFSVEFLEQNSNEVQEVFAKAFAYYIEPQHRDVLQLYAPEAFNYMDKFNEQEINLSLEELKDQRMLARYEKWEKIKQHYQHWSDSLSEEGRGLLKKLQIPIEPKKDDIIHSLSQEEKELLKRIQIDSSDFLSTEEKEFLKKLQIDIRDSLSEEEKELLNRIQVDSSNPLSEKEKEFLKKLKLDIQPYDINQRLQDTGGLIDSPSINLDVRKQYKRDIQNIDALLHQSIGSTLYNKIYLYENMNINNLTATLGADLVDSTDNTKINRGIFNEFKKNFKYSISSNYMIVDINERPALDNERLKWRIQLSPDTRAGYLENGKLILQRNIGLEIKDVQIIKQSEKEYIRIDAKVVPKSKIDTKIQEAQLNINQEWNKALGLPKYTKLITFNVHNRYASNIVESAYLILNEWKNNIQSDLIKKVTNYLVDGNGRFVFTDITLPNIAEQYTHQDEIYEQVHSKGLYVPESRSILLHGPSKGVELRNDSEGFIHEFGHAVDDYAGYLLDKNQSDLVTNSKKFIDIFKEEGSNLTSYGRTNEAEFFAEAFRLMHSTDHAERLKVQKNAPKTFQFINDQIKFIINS
Autofluor counter – counter-screen for toxin protease inhibitors: compound fluorescence | fluorescence intensity (no concentration beside the values) | compound autofluorescence counterscreen, microsphere flow cytometry; stronger effect = higher value | AID 624483 | actives 3.1% (n = 360,000); in the data active = fluorescence intensity above about 16000; inconclusive = no clear call, values can overlap the other calls
TcdB inh – TcdB glycohydrolase inhibition. actives 0.24% (n = 350,000). AID 652162. inhibition, % at 9.99 µM. TcdB glycohydrolase enzymatic assay, plate reader; in the data active = inhibition above about 10%
BoNT F protease – BoNT F light chain protease inhibition; Multiplex microsphere protease cleavage assay, flow cytometry; inhibition, % at 10 µM; actives 0.22% (n = 360,000); AID 588497; in the data active = inhibition above about 35%, passing the limit was not always enough; inconclusive = no clear call, values can overlap the other calls
BoNT-A LC inh2 – inhibitors of Botulinum neurotoxin A light chain protease. inhibition, % at 10 µM. multiplex microsphere protease substrate cleavage, flow cytometry. AID 588499. actives 0.17% (n = 360,000)
Large screens that a line does not name were inactive. This excerpt belongs to a sample that is enriched for hits. Rule as the data show it, unless noted: active = inhibition above about 30%; inconclusive = no clear call, values can overlap the other calls; inactive = below that.

Cc1cccc(NC(=S)NCc2cccs2)c1C	none (no result: TcdB inh)
CC(=O)c1ccc(N2CCN(C(=O)Cc3cccs3)CC2)cc1	none (no result: TcdB inh)
O=C(NCC[C@H]1CC[C@@H](NS(=O)(=O)c2cccc(F)c2)[C@H](CO)O1)C1CCC1	none (no result: Anthrax LF inh2, Autofluor counter, BoNT F protease, BoNT-A LC inh2)
Cc1nnsc1C(=O)Nc1ccc(Cl)cc1	Autofluor counter 21839 (no result: TcdB inh)
O=c1c2c3c(sc2n2cnnc2n1CCc1ccccc1)CCCC3	Autofluor counter 16649 (no result: TcdB inh)
CCOc1ccc(CCNC(=O)COC(=O)c2ccccc2O)cc1OCC	none
C[C@@H]1CN([C@H](C)CO)C(=O)Cc2cc(NC(=O)NC3CCCCC3)ccc2O[C@@H]1CN(C)S(C)(=O)=O	none (no result: Anthrax LF inh2, Autofluor counter, BoNT F protease, BoNT-A LC inh2)
CCCC#Cc1cnc2c(c1)C(=O)N([C@H](C)CO)C[C@H](C)[C@H](CN(C)C(=O)c1ccc3c(c1)OCO3)O2	none (no result: Anthrax LF inh2, Autofluor counter, BoNT F protease, BoNT-A LC inh2)
CC(C(=O)NCC1(c2ccccc2)CCOCC1)N1CCOCC1 (stereo unspecified)	none
COc1ccc(CCn2c(O)c(C=NCCN3CCCCC3)c(=O)[nH]c2=O)cc1OC	Autofluor counter 20570 (no result: TcdB inh)
COc1ccc(N2CCN(C(=O)C3CCC(Cn4c(=S)[nH]c5ccccc5c4=O)CC3)CC2)cc1 (stereo unspecified)	Autofluor counter 17035 (no result: TcdB inh)
OCc1nc2ccccc2n1CC(O)Cn1ccc2ccccc21 (stereo unspecified)	none (no result: TcdB inh)
CC(C(=O)NC1CCCC1)N1C(=O)c2cccc3cccc1c23 (stereo unspecified)	Autofluor counter inconclusive
CC=Cc1ccc2n(c1=O)C[C@H]1[C@H](CO)[C@@H](C(=O)NCc3ccccc3)N(Cc3cncnc3)[C@@H]21 (mixture of isomers)	none (no result: Anthrax LF inh2, Autofluor counter, BoNT F protease, BoNT-A LC inh2)
CO[C@H]1CN(C)C(=O)c2cc(NC(=O)NC(C)C)ccc2OC[C@H](C)N(CC2CC2)C[C@@H]1C	none (no result: Anthrax LF inh2, Autofluor counter, BoNT F protease, BoNT-A LC inh2)
CC(=O)c1nnn(-c2nc(N3CCCC3)nc(N(c3ccccc3)c3ccccc3)n2)c1C	Autofluor counter 23099 (no result: TcdB inh)
CCCN1[C@@H]2c3ccc(C4=CCCCC4)c(=O)n3C[C@H]1[C@H](CO)[C@H]2C(=O)N1CCc2ccccc2C1	none (no result: Anthrax LF inh2, Autofluor counter, BoNT F protease, BoNT-A LC inh2)
Cc1oc(C(=O)Nc2ccc(C(=O)O)cc2)cc1COc1ccccc1	Autofluor counter 16440 (no result: TcdB inh)
CS(=O)(=O)Nc1ccc2c(c1)[C@@H]1C[C@@H](CC(=O)NCc3ccc(Oc4ccccc4)cc3)O[C@@H](CO)[C@@H]1O2	none (no result: Anthrax LF inh2, Autofluor counter, BoNT F protease, BoNT-A LC inh2)
Cn1c(=O)c2cc(S(=O)(=O)NC(Cc3ccccc3)C(=O)NCc3ccco3)ccc2n(C)c1=O (stereo unspecified)	none
C[C@H](CO)N1C[C@H](C)[C@@H](CN(C)Cc2ccc(C(=O)O)cc2)Oc2ccc(NC(=O)CCC(F)(F)F)cc2C1=O	none (no result: Anthrax LF inh2, Autofluor counter, BoNT F protease, BoNT-A LC inh2)
C[C@@H]1CN([C@H](C)CO)C(=O)c2cc(NC(=O)c3ccncc3)ccc2O[C@@H](C)CCCCO[C@@H]1CN(C)S(=O)(=O)c1cccs1	none (no result: Anthrax LF inh2, Autofluor counter, BoNT F protease, BoNT-A LC inh2)
Cc1ccc2cccc(OCc3ccc(F)cc3)c2n1	none
Cc1cc(C)nc(SCCCn2c(=O)[nH]c3ccccc32)n1	Autofluor counter 16659 (no result: TcdB inh)
COc1ccccc1NC(=O)N(CCN1CCCC1)Cc1cc2cc(C)ccc2[nH]c1=O	Autofluor counter 23245 (no result: TcdB inh)
C/C(=N\O)C(=O)OC1CC(C)CCC1C(C)C (stereo unspecified)	Autofluor counter 24312 (no result: TcdB inh)
COc1ccc(OCC(O)CNC2CCCC2)cc1 (stereo unspecified)	none
O=C(CCCn1c(=S)[nH]c2cc3c(cc2c1=O)OCO3)NC1CC1	Autofluor counter 22975 (no result: TcdB inh)
CCOC(=O)N1CCC(Nc2c(Nc3cccc(CC)c3)c(=O)c2=O)CC1	Autofluor counter 18932 (no result: TcdB inh)
CCOc1cc(C(=S)N2CCCCC2)ccc1OCC(=O)NCc1ccccc1	Autofluor counter 22179, BoNT-A LC inh2 inconclusive
CCCCN1CC(C(=O)NCc2ccc(C)cc2)CC1=O (stereo unspecified)	Autofluor counter 18906 (no result: TcdB inh)
Cn1c(=O)c2c3c(sc2n2cnnc12)CCC3	none (no result: TcdB inh)
CCc1ccc(C(=O)CSc2nc3ccccc3c(=O)[nH]2)cc1	Autofluor counter 21509 (no result: TcdB inh)
O=C1/C(=C\c2ccco2)SC(=S)N1Cc1ccccc1	Anthrax LF inh2 34, BoNT-A LC inh2 44 (no result: TcdB inh)
CCOc1cccc(NC(=O)C(Cc2cccs2)c2nn[nH]n2)c1 (stereo unspecified)	Autofluor counter 20016 (no result: TcdB inh)
COCCn1cc(C(=O)N2CCC3(CC2)OCCO3)c2c3ccccc3n(C)c2c1=O	none (no result: TcdB inh)

Assay outcomes (PubChem BioAssay)
